The list is not random: actives were taken first. Their share in the collection is about 10%.
HPGD block: HPGD (human) dehydrogenase inhibition; P15428; purified HPGD, NADH fluorescence kinetic, PGE2 substrate; Potency, µM, most hits filed as inhibitors; 150,000 compounds, 4.3% hits; AID 894; active means well fitted inhibition curve with a large enough effect, not every such curve was filed as active; inconclusive means small, poorly fitted or top-dose-only effect, or another doubt; inactive means no such curve, though single readings can be large or run the other way
Target sequence (P15428 whole entry, looked up): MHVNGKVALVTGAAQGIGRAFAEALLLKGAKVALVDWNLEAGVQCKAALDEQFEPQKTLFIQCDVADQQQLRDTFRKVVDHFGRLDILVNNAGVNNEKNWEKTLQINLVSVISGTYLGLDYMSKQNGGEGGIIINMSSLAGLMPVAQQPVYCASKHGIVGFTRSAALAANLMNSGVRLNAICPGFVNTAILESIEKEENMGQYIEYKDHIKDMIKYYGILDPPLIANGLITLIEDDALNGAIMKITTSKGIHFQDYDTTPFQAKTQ
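NADH formation kinetics: reaction with 30 uM PGE2 and 1 mM NAD+ (final), 20 nM enzyme, Tris-HCl pH 8 with Tween 20, after 15 min compound preincubation at room temperature. Fluorescence change, last versus first of five reads.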
PNC assembly inh: blocks assembly of the perinucleolar compartment. 140,000 compounds, 3.1% hits. PC3M PTB-GFP, PNC prevalence imaging, 16 h; stronger effect = lower value. activity change (PNC), negative = inhibition, % at 10 µM. AID 2417;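 active means readout at or below -70, meaning at least 70% loss of cells showing the perinucleolar compartment, a nuclear body marking cancer cells; inconclusive means readout between -30 and a set limit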
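PC3M cells stably expressing PTB-GFP, 750–1000 cells/well, treated 16 h at 37 °C with compound (23 nl of library stock), in duplicate. After paraformaldehyde fixation and Hoechst stain, imaged at 20x; PNC prevalence scored by image analysis.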
ALDH1A1 inh: ALDH1A1 (human) enzyme inhibition | Potency, µM (highest dose often 75.3 µM), most hits filed as inhibitors | Purified ALDH1A1, NADH fluorescence, propionaldehyde substrate | 220,000 compounds, 7.3% hits | P00352; active means well fitted inhibition curve with a large enough effect, not every such curve was filed as active; inconclusive means small, poorly fitted or top-dose-only effect, or another doubt; inactive means no such curve, though single readings can be large or run the other way
12-hLO inh: blocks human 12-lipoxygenase activity | P18054 | purified 12-hLO, xylenol orange hydroperoxide absorbance | Potency, µM (highest dose often 57.1 µM), usual class: inhibitors | 150,000 compounds, 0.12% hits | AID 1452; further: nearly all actives have a fitted effect of over 55% in size
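Purified human 12hLO (150 nM), preincubated 15 min with compound, then 40 uM arachidonic acid for 30 min, room temperature, Hepes pH 7.0 with 0.01% Triton X-100. Hydroperoxide detected by ferrous iron/xylenol orange; 573/405 nm absorbance ratio gives reaction progress.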
GLA inh pH 4.5: blocks human alpha-galactosidase A at pH 4.5; P06280; purified enzyme, 4-MU-alpha-Gal fluorescence, pH 4.5; activity change, negative = inhibition, % at 105 µM; 230,000 tested, under 10 active
GLA spleen mod: inhibitors or activators of human alpha-galactosidase in spleen homogenate; P06280; human spleen homogenate, 4MU-alpha-Gal fluorescence, 40 min; Potency, µM (titrated, usually from 80 µM), usual class: inhibitors; 240,000 compounds, 0.008% hits; AID 2107
Target sequence (P06280 32-429 limits assumed): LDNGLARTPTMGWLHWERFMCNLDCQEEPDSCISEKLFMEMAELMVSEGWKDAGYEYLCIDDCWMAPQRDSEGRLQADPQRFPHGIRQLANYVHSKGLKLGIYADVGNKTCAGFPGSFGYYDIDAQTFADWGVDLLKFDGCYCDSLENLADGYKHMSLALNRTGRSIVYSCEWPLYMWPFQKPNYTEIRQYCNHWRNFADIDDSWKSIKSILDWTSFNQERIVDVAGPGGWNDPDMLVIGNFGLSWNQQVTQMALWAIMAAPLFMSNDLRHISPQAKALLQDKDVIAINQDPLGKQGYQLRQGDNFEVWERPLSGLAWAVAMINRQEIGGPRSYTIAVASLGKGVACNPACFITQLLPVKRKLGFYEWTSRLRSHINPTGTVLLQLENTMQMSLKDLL
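Human spleen homogenate (1 ug) as enzyme source, 4-methylumbelliferyl-alpha-D-galactopyranoside 1 mM final, citrate/phosphate pH 5.0 with 0.01% Tween-20. Compounds 40 min at 37C, NaOH/glycine stop; fluorescence Ex 365/Em 440, Hill-fit AC50.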
Each line names hits and unclear results; the compound was inactive in the other large screens. Unless noted, the call rests on the fitted dose curve; in most records, active means well fitted curve in the direction sought with a large enough effect; inconclusive means small, poorly fitted or top-dose-only effect, or another doubt; inactive means no such curve, though single readings can be large; an effect the other way counts as inactive or inconclusive.

COCCOC(=O)c1c(C)oc2ccc(O)c(CN3CCC(C)CC3)c12	PNC assembly inh -109.9
O=C(O)CC12CC3CC(C1)CC(n1ncc(NCC4CCCO4)c(Cl)c1=O)(C3)C2 (stereo not given)	ALDH1A1 inh 25.1µM (no result: HPGD block, PNC assembly inh, 12-hLO inh)
COc1ccc([C@@H](Nc2ncccn2)c2cc3c(cc2O)OCO3)cc1	none (no result: PNC assembly inh, GLA inh pH 4.5, GLA spleen mod)
O=S(=O)(Nc1ccc(-n2cccc2)cc1)c1ccc(F)cc1	ALDH1A1 inh 10µM (no result: HPGD block, PNC assembly inh, 12-hLO inh)
CCc1ccc(Nc2c([N+](=O)[O-])c(=O)oc3ccccc23)cc1	none (no result: HPGD block, PNC assembly inh, ALDH1A1 inh, 12-hLO inh)
CSc1nc(N)nc(SCC(=O)Nc2ccc(Cl)cc2)c1C#N	HPGD block inconclusive, PNC assembly inh inconclusive, ALDH1A1 inh inconclusive
CCC(=O)N(CCC(c1ccccc1)c1ccco1)Cc1cccs1 (stereo not given)	ALDH1A1 inh 8.9µM
Nc1[nH]ncc1-c1ccccc1	none (no result: HPGD block, PNC assembly inh, 12-hLO inh)
O=C(C1=C(O)C(=O)N(CCN2CCOCC2)C1c1cccnc1)c1cc2ccccc2o1 (stereo not given)	ALDH1A1 inh 35.5µM
CCCCn1c(-c2csc(CC)c2)n[nH]c1=S	HPGD block inconclusive, PNC assembly inh inconclusive, ALDH1A1 inh inconclusive
Cc1cc(-c2nc(C)c(C(=O)NNS(=O)(=O)c3ccccc3)s2)no1	none (no result: HPGD block, PNC assembly inh, 12-hLO inh)
O=C(CS(=O)(=O)Cc1ccccc1)Nc1nc2c(s1)CCCC2	PNC assembly inh inconclusive, ALDH1A1 inh inconclusive
CC(=O)c1ccc2c(c1)C1C=CCC1C(c1ccncc1)N2 (stereo not given)	ALDH1A1 inh 20µM
O=C(CSc1nc2ccccc2s1)c1sc2sc3ccccc3[n+]2c1O	HPGD block inconclusive (no result: PNC assembly inh, GLA inh pH 4.5, GLA spleen mod)
Cc1cccn2c(=O)c3cc(C(=O)NCCc4ccccc4)c(=N)n(CCCn4ccnc4)c3nc12	ALDH1A1 inh 5.62µM (no result: HPGD block)
COc1ccc(N2C(=O)C(CC(N)=O)N(NC(=O)CCc3ccccc3)C2=O)cc1 (stereo not given)	none (no result: HPGD block, PNC assembly inh, 12-hLO inh)
Cc1ccc(-n2nnnc2SCC(=O)NC(C(=O)O)(c2ccccc2)c2ccccc2)cc1C	none (no result: HPGD block, PNC assembly inh, 12-hLO inh)
COC(=O)C1(C(=O)OC)C/C=C\Cc2ccccc2[C@@H]1C[N+](=O)[O-]	none (no result: PNC assembly inh)
CCOc1ccccc1C1C2C(=O)N(c3ccccc3)C(=O)C2ON1c1ccccc1 (stereo not given)	ALDH1A1 inh 22.4µM
C[C@@H]1C(c2cccc(Cl)c2)=NN(c2ccc(Br)cc2)[C@H]1C(=O)N1CCOC1=O	HPGD block inconclusive, ALDH1A1 inh inconclusive, GLA inh pH 4.5 inconclusive, GLA spleen mod inconclusive (no result: PNC assembly inh)
COc1ccccc1-c1cncnc1N1CCN(C)CC1	none (no result: HPGD block, PNC assembly inh, 12-hLO inh, GLA inh pH 4.5)
CCOC(=O)N1CCC(N2C(=O)c3ccc(C(=O)NCc4ccco4)cc3C2=O)CC1	PNC assembly inh -119, ALDH1A1 inh 12µM
COc1ccc(OC)c(NC(=O)CCc2c[nH]c3ccccc23)c1	none (no result: HPGD block, PNC assembly inh, 12-hLO inh)
Cc1cc(C(=O)NC(=S)Nc2ccccc2N2CCOCC2)ccc1[N+](=O)[O-]	ALDH1A1 inh 10µM
Cc1ccccc1N1C(=O)CC(N(O)c2ccccc2)C1=O (stereo not given)	ALDH1A1 inh inconclusive
O=C(NC1CCCCC1)C1CCC(CNS(=O)(=O)c2cccc3nsnc23)CC1 (stereo not given)	ALDH1A1 inh inconclusive
Cc1ccc2c(c1)C1CN(C)CCC1N2C(=S)NC(=O)c1ccc(Br)cc1 (stereo not given)	ALDH1A1 inh 14µM (no result: HPGD block, PNC assembly inh, 12-hLO inh)
CCN=c1scc(-c2ccc3c(c2)NC(=O)CO3)n1N=C1CCCC1	HPGD block 16µM, ALDH1A1 inh inconclusive
Cc1ccc2c(c1)c(N=O)c(O)n2Cc1ccc(Cl)cc1	none (no result: HPGD block, PNC assembly inh, 12-hLO inh)
Cc1nn(Cc2ccccc2)c(Cl)c1/C=C/C(=O)OCC(=O)N1CCCC1=O	ALDH1A1 inh inconclusive (no result: HPGD block, PNC assembly inh, 12-hLO inh)
Cc1ccccc1Nc1nnc(SCc2cc(=O)n3ccsc3n2)s1	HPGD block 28µM, ALDH1A1 inh inconclusive
Cc1ccc(/C=N/NS(=O)(=O)c2ccc([N+](=O)[O-])cc2)o1	none
O=C(NCC1COc2ccccc2O1)C1CCCN(S(=O)(=O)c2cnc[nH]2)C1 (stereo not given)	PNC assembly inh -93
CCOCC(=O)Nc1ccc2c(c1)OCCO2	HPGD block 14.1µM, PNC assembly inh inconclusive, ALDH1A1 inh inconclusive
COc1ccc2[nH]cc(CCNc3ccnc(-c4ccc(C(=O)N(C)C)cc4)n3)c2c1	none (no result: HPGD block, PNC assembly inh, 12-hLO inh, GLA inh pH 4.5)
O=C(NC1CCCc2ccccc21)C1CCN(C(=O)c2sccc2-n2cccc2)CC1 (stereo not given)	ALDH1A1 inh 1µM
Cc1c(N2C(=O)c3ccc4c5c(ccc(c35)C2=O)CC4)c(=O)n(-c2ccccc2)n1C	HPGD block inconclusive, PNC assembly inh -92, ALDH1A1 inh inconclusive
COc1cc(C)c(CNc2ccc(OC)c(OC)c2)cc1C	ALDH1A1 inh 25.1µM, GLA spleen mod inconclusive
OCC1O[C@H](O[C@H]2C(O)C(O)C(O)O[C@@H]2CO)C(O)C(O)C1O (stereo not given in full)	none (no result: PNC assembly inh)
Cc1ccc(C2(C)NC(=O)N(CC(=O)Nc3cccnc3Cl)C2=O)cc1 (stereo not given)	ALDH1A1 inh 3.16µM (no result: HPGD block, PNC assembly inh, 12-hLO inh)
COc1ccc(C2Nc3ccccc3C(=O)N2c2ccc(C)cc2)cc1Cn1nnc2ccccc21 (stereo not given)	PNC assembly inh inconclusive (no result: HPGD block)
CSCC[C@H](NC(=O)c1ccc(Cl)c(S(=O)(=O)N2CCCC2)c1)c1nc2ccccc2[nH]1	PNC assembly inh inconclusive, ALDH1A1 inh inconclusive, 12-hLO inh 18µM (no result: HPGD block)
Cc1ccc(-c2nn(-c3ccccc3)cc2C(=O)NN2CCN(C)CC2)cc1	none (no result: HPGD block, PNC assembly inh, 12-hLO inh)
O=C(CC(Cc1ccccc1)c1ccco1)NC1CCCCC1 (stereo not given)	HPGD block 14µM
Cc1ccc(C(=O)/C=C\Nc2ccc(C)c(C)c2)cc1	none
COC(=O)c1ccc(-c2ccc(/C=N/N3C(=O)C4C5C=CC(C6CC56)C4C3=O)o2)cc1 (stereo not given)	HPGD block 14.1µM
Cc1cc(/C=C2/NC(=O)N(Cc3ccccc3F)C2=O)c(C)n1C	PNC assembly inh inconclusive, ALDH1A1 inh 1.1µM
COc1ccc(/C=C2/NC(=O)N(Cc3ccccc3F)C2=O)cc1OC	ALDH1A1 inh inconclusive (no result: HPGD block, PNC assembly inh, 12-hLO inh)
CN(C)N=Nc1nc2c(c(=O)n(C)c(=O)n2C)n1C	none (no result: HPGD block, PNC assembly inh, 12-hLO inh)
COc1ccccc1-c1ccc2ncnc(NCCN3CCOCC3)c2c1	none (no result: HPGD block, PNC assembly inh, 12-hLO inh, GLA inh pH 4.5)
O=c1c2oc3nc4c(cc3c2ncn1CCCc1ccccc1)CCCC4	ALDH1A1 inh 4µM (no result: HPGD block, PNC assembly inh, 12-hLO inh)
COCCCNC(=O)/C(C#N)=C/c1ccc(F)cc1	ALDH1A1 inh inconclusive (no result: HPGD block, PNC assembly inh, 12-hLO inh)
C/C(CCc1oc2ccc(Br)cc2c1-c1ccc(C)o1)=N/O	HPGD block 20µM, ALDH1A1 inh inconclusive

Bioassay records (PubChem BioAssay)
